GRK2 inh: compounds blocking aptamer binding on GRK2 – biochemical, human GRK2, bead flow cytometry, HTS, primary screen; inhibition of aptamer binding, % at 10 µM; Beta-adrenergic receptor kinase 1 (Homo sapiens), P25098; actives 0.59% (n = 330,000); FAM-aptamer displacement from GRK2;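 active means inhibition of aptamer binding above 40%, roughly 3 SD of noise, on plates passing a quality check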;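 further: median bead fluorescence of bound FAM aptamer so fluorescent compounds give negative values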
Target sequence (P25098 whole entry, looked up): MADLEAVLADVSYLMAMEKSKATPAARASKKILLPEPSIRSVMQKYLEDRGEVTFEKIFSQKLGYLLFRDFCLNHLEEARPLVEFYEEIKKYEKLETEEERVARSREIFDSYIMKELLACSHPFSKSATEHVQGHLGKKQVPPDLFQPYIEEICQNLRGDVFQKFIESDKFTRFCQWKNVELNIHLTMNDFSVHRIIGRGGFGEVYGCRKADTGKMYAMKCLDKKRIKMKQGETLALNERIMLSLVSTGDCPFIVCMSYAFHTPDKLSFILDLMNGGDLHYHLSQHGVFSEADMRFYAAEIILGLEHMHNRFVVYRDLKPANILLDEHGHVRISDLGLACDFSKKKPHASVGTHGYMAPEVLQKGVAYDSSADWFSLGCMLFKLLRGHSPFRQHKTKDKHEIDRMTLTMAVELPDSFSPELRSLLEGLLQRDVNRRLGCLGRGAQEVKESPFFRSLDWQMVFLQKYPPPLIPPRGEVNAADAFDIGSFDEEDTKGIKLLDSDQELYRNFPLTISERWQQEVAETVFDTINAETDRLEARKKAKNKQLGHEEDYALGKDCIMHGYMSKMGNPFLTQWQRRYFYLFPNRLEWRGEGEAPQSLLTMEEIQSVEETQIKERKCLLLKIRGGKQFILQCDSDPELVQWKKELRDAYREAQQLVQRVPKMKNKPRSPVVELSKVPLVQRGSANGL
HDAC3 inhib: HDAC3 deacetylase inhibitors, primary screen, biochemical, fluorescence, cell-free homogeneous. Histone deacetylase 3 (Homo sapiens), O15379. recombinant HDAC3, fluorogenic peptide/trypsin coupled. inhibition, % at 8.3 µM. actives 0.15% (n = 320,000). AID 2718, 2010; in the data active means inhibition above about 26%, passing the limit was not always enough
Neddylation inh: inhibitors of cullin neddylation, primary screen, biochemical, TR-FRET, uHTS, NAE and Ubc12 | actives 0.58% (n = 360,000) | NEDD8-conjugating enzyme Ubc12 (Homo sapiens) + NEDD8-activating enzyme E1 regulatory … | inhibition, % at 25 µM | AID 651699, 2012; in the data active means inhibition above about 36%
Cardio protect: cardioprotection against H2O2-induced cell death, primary screen, uHTS, H9c2 cells, ATPLite luminescence. H9c2 cardiomyocytes, H2O2 injury protection, 2 h. protection from H2O2 cell death, % at 20 µM. actives 0.63% (n = 360,000). AID 588492, 2011;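 active means compounds giving at least 50% protection of heart cells from peroxide-induced death in the single-dose screen, raw or plate-pattern-corrected value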
Neddyl conf: blockade of NEDD8 conjugation to cullin – biochemical, TR-FRET, single concentration, confirmation; shares compounds with Neddylation inh; TR-FRET cullin neddylation biochemical assay; calls only at 25 µM; actives 13% (n = 1,800); in the data active means inhibition above about 40%;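 further: neddylation substrate is the cullin 1 ring ligase complex with SKP2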
A number is an active result. Sampled rows, rich in hits. Any-hit rate of the full collection: about 1.8%.

For CCc1cc(-c2ccc3c(c2)COc2c4ccccc4nn2-3)on1 the results were HDAC3 inhib inactive, Neddylation inh 42.8, Cardio protect inactive and Neddyl conf inactive.
CCOC(=O)C1CCc2c(ccc3ccccc23)N1CCC#N (stereo unspecified) was read as Neddylation inh 47 and Cardio protect inactive.
Screening CC(=O)Nc1cccc(-n2nnc(SCC(N)=O)n2)c1 returned GRK2 inh inactive, HDAC3 inhib inactive, Neddylation inh inactive and Cardio protect inactive.
`CCCC(C(=O)NC1CCCC1)N(CC1CCCO1)C(=O)c1snc(C(N)=O)c1N` (stereo unspecified) gave GRK2 inh inactive, HDAC3 inhib inactive, Neddylation inh 41.0, Cardio protect inactive and Neddyl conf inactive.
For CCNC(=O)/C(C#N)=C/c1c(N2CCN(c3ccccc3)CC2)nc2ccccn2c1=O the results were GRK2 inh inactive, HDAC3 inhib inactive, Neddylation inh 43.2, Cardio protect inactive and Neddyl conf active.
Screening CCCc1c(O)c2ccccc2[nH]c1=O returned GRK2 inh inactive, HDAC3 inhib inactive, Neddylation inh 38, Cardio protect inactive and Neddyl conf inactive.
For CCOC(=O)C1CCCN(C(=O)c2cccc3ccccc23)C1 (stereo unspecified) the results were GRK2 inh inactive, HDAC3 inhib inactive, Neddylation inh inactive and Cardio protect inactive.
O=c1cc(O)nc(SCc2ccccc2)n1-c1ccc(F)cc1 was read as GRK2 inh inactive, HDAC3 inhib inactive, Neddylation inh inactive and Cardio protect inactive.
For Cc1cc(C(=O)COc2ccccc2C(N)=O)c(C)n1C the results were GRK2 inh inactive, HDAC3 inhib inactive, Neddylation inh inactive and Cardio protect 52.2.
Screening Cc1cc(OCC(=O)NCCCN2CCOCC2)c2c(C)cc(=O)oc2c1 returned GRK2 inh inactive, HDAC3 inhib inactive and Cardio protect inactive.
`COc1cccc(/C=C/C(=O)NCc2cn3cc(Cl)ccc3n2)c1OC` gave GRK2 inh inactive, HDAC3 inhib inactive, Neddylation inh 50, Cardio protect inactive and Neddyl conf inactive.
For O=C(c1cc2nc(-c3ccccc3)cc(-c3ccccc3)n2n1)N1CCN(C(=O)c2ccco2)CC1 the results were GRK2 inh inactive, HDAC3 inhib inactive and Cardio protect 104.
Screening CC=C1OC(n2cnc3c(N)ncnc32)C(O)C1O (stereo unspecified) returned Neddylation inh 42.0, Cardio protect inactive and Neddyl conf inactive.
For CC(=O)c1c(C)[nH]c(C(=O)N(C)CC(=O)Nc2ccc(Cl)c(C(F)(F)F)c2)c1C the results were GRK2 inh inactive, HDAC3 inhib inactive, Neddylation inh inactive and Cardio protect inactive.
Screening CSc1nnc(-c2ccc(S(=O)(=O)N3CCOCC3)cc2)n1C returned GRK2 inh inactive, HDAC3 inhib inactive, Neddylation inh inactive and Cardio protect inactive.
`Cc1coc2c(C)c3oc(=O)c(CCC(=O)NCc4ccccn4)c(C)c3cc12` gave GRK2 inh inactive, HDAC3 inhib inactive and Cardio protect inactive.
Screening O=C(c1cnn2c(C(F)(F)F)cc(-c3ccc4c(c3)OCO4)nc12)N1CCCCC1 returned GRK2 inh inactive, HDAC3 inhib inactive, Neddylation inh 44, Cardio protect inactive and Neddyl conf inactive.
Screening O=C1OCc2nc3cc4c(cc3c(-c3ccc(F)cc3)c21)OCO4 returned GRK2 inh inactive, HDAC3 inhib inactive, Neddylation inh 52, Cardio protect inactive and Neddyl conf inactive.
COc1ccc2oc(=O)c(C(=O)NCCc3ccc(OC)c(OC)c3)cc2c1 was read as GRK2 inh inactive, HDAC3 inhib inactive, Neddylation inh 48.2, Cardio protect inactive and Neddyl conf inactive.
For O=C(NCCCc1ccccc1)c1ccccc1O the results were GRK2 inh inactive, HDAC3 inhib inactive, Neddylation inh 41.9, Cardio protect inactive and Neddyl conf inactive.
For COc1ccc(-c2cnc3c(NC(C)=O)cc(-c4cc(F)ccc4OC)cn23)cc1OC the results were Neddylation inh 44.3, Cardio protect inactive and Neddyl conf inactive.
`COC(=O)c1cc2n3ccccc3c(C)c(-c3ccccc3)c-2c1C(=O)OC` gave GRK2 inh inactive, HDAC3 inhib inactive, Neddylation inh inactive and Cardio protect inactive.
For Cc1cc(Cl)ccc1OCc1nnc2n1CCCCC2 the results were GRK2 inh inactive, HDAC3 inhib inactive, Neddylation inh inactive and Cardio protect inactive.
For CCCC(C(=O)NC(C)(C)C)N(CC1CCCO1)C(=O)c1snc(C(N)=O)c1N (stereo unspecified) the results were GRK2 inh inactive, HDAC3 inhib inactive, Neddylation inh inactive and Cardio protect inactive.
Cn1c2c(c(=O)n(C)c1=O)C(c1ccc(Br)cc1)Nc1ccccc1O2 (stereo unspecified) was read as GRK2 inh inactive, HDAC3 inhib inactive, Neddylation inh inactive and Cardio protect 50.6.
`Cc1c(C)n(Cc2ccccc2)c2ccc(C(=O)OCCN(C)C)cc12` gave GRK2 inh inactive, HDAC3 inhib inactive, Neddylation inh inactive and Cardio protect inactive.
`Cc1cc(C)n2c3c(c(C#N)c2n1)CCCC3` gave GRK2 inh inactive, HDAC3 inhib inactive, Neddylation inh 41, Cardio protect inactive and Neddyl conf inactive.
Nc1nc(-c2ccco2)nn1C(=O)c1cccnc1 was read as GRK2 inh inactive, HDAC3 inhib inactive, Neddylation inh inactive and Cardio protect inactive.
CCOc1ccc(NC(=O)Cn2nnc(C(=O)NCc3cccs3)c2N)cc1 was read as GRK2 inh inactive, HDAC3 inhib inactive, Neddylation inh inactive and Cardio protect inactive.
`CS(=O)(=O)Nc1ccc(C2=NN(C(=O)c3ccco3)C(c3ccccc3)C2)cc1` (stereo unspecified) gave GRK2 inh inactive, Neddylation inh 41.0, Cardio protect inactive and Neddyl conf inactive.
CCn1cc(C(=O)O)c(=O)c2cc(F)c(N3CCN(C(=S)NC(=O)c4ccc(OC)cc4)CC3)cc21 was read as GRK2 inh inactive, HDAC3 inhib inactive, Neddylation inh 53, Cardio protect inactive and Neddyl conf inactive.
Screening COc1ccc(-c2cc(C(F)(F)F)n3nc(C(=O)N4CCCCC4)cc3n2)cc1 returned GRK2 inh inactive, HDAC3 inhib inactive and Cardio protect inactive.
For COc1ccc(/C=N/NC(=O)CNC(=O)COc2ccccc2)cc1 the results were GRK2 inh inactive, HDAC3 inhib inactive, Neddylation inh inactive and Cardio protect inactive.
